This note sets out measurements from PubChem BioAssay (NCI).

The panel holds about 79,000 compounds, 15% with a hit somewhere; the sample as a whole holds those more often. Values without a mark were called inactive. Activity calls are given as the source filed them. No stated cut-off is given here; in the data, active means growth inhibition above about 70%; inactive means the rest.

One assay is described as follows: NCI Yeast Anticancer Drug Screen. Data for the rad50 strain (AID 155).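 Further: 0% = growth of vehicle-only cultures of the same strain.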 As to conditions: S. cerevisiae rad50 strain growth inhibition; at 50.0 µM; active compounds read high. In a few lines: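 Inhibition values express reduced yeast growth in compound-treated cultures relative to vehicle-treated controls.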
For `CCCC[N+](CCCC)(CCCC)CC(=O)[O-]`, the growth inhibition is 5.7%. Still for that read-out and setting: then `O=C(N/N=C/C=C/c1ccccc1)NNC(=O)c1cc([N+](=O)[O-])cc([N+](=O)[O-])c1`, with 31%; and `CC(O)c1nc2c3ccccc3ccc2n1C` (stereo unspecified), with -6.15%; and `Cc1cccc(C(=O)OCc2ccccc2CN2CCCCC2)c1`, with -5.15%. Still for that read-out and setting: for `CC(=O)OCc1cocc1COC(C)=O` the value was -17.2%; for `C=CCOC(=O)NC1C(OC(C)[C@@H](NC(=O)OCc2ccccc2)C(=O)OC(C)(C)C)OC(COC(C)=O)C(OC(C)=O)C1OC(C)=O` (stereo partly specified), -26.9%. On the same count and under the same terms, for `COc1ccc(CCN2C(CC(=O)c3ccccc3)CCCC2CC(=O)c2ccccc2)cc1OC` (stereo unspecified) the value was -8.05%. With `CCCCC(CC)COS(=O)(=O)O` (stereo unspecified), the growth inhibition is -16.3%. Same read-out and setting: then `C=C1CC(CCCCC2CC(=C)C(=O)O2)OC1=O` (stereo unspecified), with 1.45%; and `Clc1ccc(Nc2ncnc3oc(-c4ccccc4)c(-c4ccccc4)c23)cc1`, with 6.7%; and `CCn1c(=O)c(Cl)c2n(C)c3ccccc3n2c1=O`, with -6.2%. For `CCC(=O)Oc1cccc2ccccc12`, the growth inhibition was -14.4%. Same read-out and setting: for `CCOc1cc2c(cc1C(C)c1ccc(OCc3ccccc3)cc1)OCO2` (stereo unspecified) the value was 6.55%. Still for that read-out and setting: for `C[N+]12CCCCC1CC2` (stereo unspecified) the value was 29.4%; for `COc1cc(-c2nnc3n2NC=C(C(=O)O)S3)cc(OC)c1OC`, 6.75%.

With `CCOC(=O)C(Cc1ccccc1Cl)(NC(C)=O)C(=O)OCC`, the growth inhibition was 2.1%. Same read-out and setting: then `CC(Nc1ncccn1)Nc1ncccn1`, with -6.4%; and `CCN(CC)c1ccc(N=C2C=CC(=O)C(NC(C)=O)=C2)c(C)c1`, with -13.2%; and `Cc1ccc(C(=O)Cc2nc3c([nH]c2=O)c(C)nn3-c2ccccc2)c(C)c1`, with 2.6%. As for `Cc1nc(-n2nc(-c3ccccc3)cc2-c2ccccc2)sc1C(/C=C/c1ccc([N+](=O)[O-])cc1)=N/NC(N)=S`, the growth inhibition is 18.6%.

As to `O=S(Cc1cc2c(cc1Br)OCO2)c1ccccc1` (stereo unspecified), the growth inhibition is -27%.

The nature of a further assay: NCI Yeast Anticancer Drug Screen. Data for the mec2-1 strain (AID 157). As to conditions: S. cerevisiae mec2-1 strain, at 50.0 µM, active compounds read high. In a few lines: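 mec2-1 yeast strain, carrying an alteration in DNA damage repair or cell cycle control, was exposed to compounds; growth inhibition was measured relative to vehicle-treated controls.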
As to `COc1ccc(OC)c(/C=C/C(=O)NC(CO)CSCSC)c1` (stereo unspecified), the growth inhibition is 4.75%.

With `CC(=O)Nc1ccc(S(=O)(=O)N/N=C/c2ccc3c(c2)OCO3)cc1`, the growth inhibition is -20.2%. For `CCCC(CC/C(C)=N/NC(N)=O)[N+](=O)[O-]` (stereo unspecified), the growth inhibition is -9.25%. Same read-out and setting: then `O=CC(NC(=O)C(O)C(O)C(O)C(O)CO)C(O)C(O)C(O)CO` (stereo unspecified), with 6.8%; and `NC(=O)C1CCc2ccccc2C1` (stereo unspecified), with -15.1%.

`Cc1ccc(S(=O)(=O)N/N=C2/CCC(C(C)(C)C)CC2Br)cc1` (stereo unspecified): the growth inhibition is -2.4%. Turning to `CCN(c1ccccc1)c1ncnc2nc[nH]c12`, the growth inhibition is 0.75%. Consider `Cc1ccc(S(=O)(=O)C(=S)N(C)N(C)C)cc1`, for which the growth inhibition is 25.4%. In the case of `OC1CCC2=C(C1)C1CCC2C1` (stereo unspecified), the growth inhibition is -10.7%. On the same count and under the same terms, for `O=C(Nc1ccc(Cl)c(Cl)c1)Oc1ccc(-c2ccccc2)cc1` the value was 88% (active).

As to `Nc1nc(C2CCCC2)c(Br)c(=O)[nH]1`, the growth inhibition is -3.75%. With `COC(=O)c1c(C=O)cccc1[N+](=O)[O-]`, the growth inhibition was -0.05%.

As for `CN(C)CC1CCC/C(=C\c2ccccc2)C1=O` (stereo unspecified), the growth inhibition is 41.8%. Still for that read-out and setting: then `CCN1N=CSC12C(=O)N(c1ccccc1)C(=O)N2c1ccccc1` (stereo unspecified), with -15.1%; and `CCOC(=O)C(N=Nc1ccccc1)C(=O)c1ccccc1` (stereo unspecified), with -2.75%. `CCCC(C)(C)O`: the growth inhibition was 9.15%. Same read-out and setting: for `CCOC(=O)/C(C)=C(/C)Nc1ccccc1` the value was 3.8%. Still for that read-out and setting: for `CCn1c(C)nc([N+](=O)[O-])c1Sc1ncn[nH]1` the value was -10.3%; for `Cc1ccc(N=C2c3cc([N+](=O)[O-])ccc3-c3ccc([N+](=O)[O-])cc32)cc1`, -10.1%; for `CCCC[N+](CCCC)(CCCC)CC(=O)[O-]`, -3.1%. On the same count and under the same terms, for `O=C(N/N=C/C=C/c1ccccc1)NNC(=O)c1cc([N+](=O)[O-])cc([N+](=O)[O-])c1` the value was 10.8%; for `CC(O)c1nc2c3ccccc3ccc2n1C` (stereo unspecified), -0.2%.

Consider `Cc1cccc(C(=O)OCc2ccccc2CN2CCCCC2)c1`, for which the growth inhibition was -9.75%. Same read-out and setting: then `CC(=O)OCc1cocc1COC(C)=O`, with -36%; and `C=CCOC(=O)NC1C(OC(C)[C@@H](NC(=O)OCc2ccccc2)C(=O)OC(C)(C)C)OC(COC(C)=O)C(OC(C)=O)C1OC(C)=O` (stereo partly specified), with -23.8%; and `COc1ccc(CCN2C(CC(=O)c3ccccc3)CCCC2CC(=O)c2ccccc2)cc1OC` (stereo unspecified), with -10.4%. The same measure, in the same setting: for `CCCCC(CC)COS(=O)(=O)O` (stereo unspecified) the value was 2.25%. With `C=C1CC(CCCCC2CC(=C)C(=O)O2)OC1=O` (stereo unspecified), the growth inhibition is -15.8%.

As for `Clc1ccc(Nc2ncnc3oc(-c4ccccc4)c(-c4ccccc4)c23)cc1`, the growth inhibition was 13%. Still for that read-out and setting: for `CCn1c(=O)c(Cl)c2n(C)c3ccccc3n2c1=O` the value was -7.7%; for `CCC(=O)Oc1cccc2ccccc12`, -26.9%; for `CCOc1cc2c(cc1C(C)c1ccc(OCc3ccccc3)cc1)OCO2` (stereo unspecified), 3.55%. On to `C[N+]12CCCCC1CC2` (stereo unspecified), for which the growth inhibition is -5.25%.

For the molecule `COc1cc(-c2nnc3n2NC=C(C(=O)O)S3)cc(OC)c1OC`, the growth inhibition is 2.45%. With `CCOC(=O)C(Cc1ccccc1Cl)(NC(C)=O)C(=O)OCC`, the growth inhibition was -7.95%.

Regarding `CC(Nc1ncccn1)Nc1ncccn1`, the growth inhibition was 1.8%. Same read-out and setting: then `CCN(CC)c1ccc(N=C2C=CC(=O)C(NC(C)=O)=C2)c(C)c1`, with -24.8%; and `Cc1ccc(C(=O)Cc2nc3c([nH]c2=O)c(C)nn3-c2ccccc2)c(C)c1`, with -27.5%. For the molecule `Cc1nc(-n2nc(-c3ccccc3)cc2-c2ccccc2)sc1C(/C=C/c1ccc([N+](=O)[O-])cc1)=N/NC(N)=S`, the growth inhibition was 7.15%.

In the case of `O=S(Cc1cc2c(cc1Br)OCO2)c1ccccc1` (stereo unspecified), the growth inhibition was -33.5%.
